Assay results published in PubChem BioAssay.
The source made the active and inactive calls.

Columns and labels:
[1] = small molecules captured by biotinylated probe aFSTL3 – biochemical, small-molecule microarray, fluorescence 635/667, stem cell growth factor project, primary screen (AID 1064); conditions: higher = more signal;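 further: measures binding of the biotinylated anti-FSTL3 antibody to printed compounds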
[2] = binders from COS7 lysate, DM2A8 probe, primary screen, torsin A project, cell lysate, small-molecule microarray, fluorescence 635/667 (AID 1065); conditions: higher = more signal, COS7 lysate expressing mutant human TOR1A
[3] = small molecules captured by biotinylated probe aFGF2 – biochemical, small-molecule microarray, fluorescence 635/667, stem cell growth factor project, primary screen (AID 1067); conditions: higher = more signal;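 further: measures binding of biotinylated aFGF2 protein to printed compounds on slides; z-score merges feature fluorescence and signal-to-noise across triplicate slides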
[4] = small molecules captured by biotinylated probe aFGF10 – biochemical, small-molecule microarray, fluorescence 635/667, stem cell growth factor project, primary screen (AID 1071); conditions: higher = more signal;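 further: score merges 667 nm spot intensity and signal to noise from triplicate slides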
[5] = biological target: Neurogenic locus notch homolog protein 2 (Homo sapiens) (UniProt Q04721); assay: small molecules binding Notch2 protein – biochemical, small-molecule microarray, 635 nm fluorescence, stem cell growth factors, primary screen (AID 1073); conditions: higher = more signal
[6] = biological target: Pro-neuregulin-1, membrane-bound isoform (Homo sapiens) (UniProt Q02297); assay: small molecules binding neuregulin-1 protein – biochemical, small-molecule microarray, fluorescence 635/667, psychiatric disease protein project, primary screen (AID 1075); conditions: NRG1 binding, 635 nm fluorescence, higher = more signal;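 further: score combines 667 nm spot fluorescence with signal to noise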
Sequence of Pro-neuregulin-1, membrane-bound isoform (Homo sapiens) (Q02297 whole entry, looked up, the tested form may be a part, canonical isoform): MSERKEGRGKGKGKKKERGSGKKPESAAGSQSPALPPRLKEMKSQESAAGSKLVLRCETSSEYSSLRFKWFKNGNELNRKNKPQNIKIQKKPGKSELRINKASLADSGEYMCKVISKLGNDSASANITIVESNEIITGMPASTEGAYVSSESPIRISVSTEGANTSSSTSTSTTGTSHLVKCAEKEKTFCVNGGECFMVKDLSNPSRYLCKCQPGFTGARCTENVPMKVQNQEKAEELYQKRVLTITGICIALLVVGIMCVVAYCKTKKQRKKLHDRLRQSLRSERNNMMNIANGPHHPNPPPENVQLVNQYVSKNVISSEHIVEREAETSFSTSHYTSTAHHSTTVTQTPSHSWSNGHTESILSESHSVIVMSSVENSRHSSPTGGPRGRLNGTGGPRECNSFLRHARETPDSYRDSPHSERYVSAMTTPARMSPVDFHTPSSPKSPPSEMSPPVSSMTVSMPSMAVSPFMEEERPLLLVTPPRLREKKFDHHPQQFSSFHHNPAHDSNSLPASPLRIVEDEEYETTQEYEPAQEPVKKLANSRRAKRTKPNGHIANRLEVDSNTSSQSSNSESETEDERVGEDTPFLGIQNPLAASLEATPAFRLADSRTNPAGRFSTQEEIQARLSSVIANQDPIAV

[7] = system: Neuregulin-1 EGF-like domain; assay: small molecules binding NRG1 EGF domain – biochemical, small-molecule microarray, 635 nm fluorescence, primary screen (AID 1081); conditions: higher = more signal;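 further: binding of the protein to compounds printed on small-molecule microarray slides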
[8] = FRG1 expression reporter modulators in myotubes – cell-based, C2C12 myotubes, firefly/Renilla luciferase, luminescence, FRG1 inhibition for FSHD, primary screen (AID 1084); conditions: FRG1 promoter luciferase, higher = more signal, called active from +8 up or from −8 down
[9] = small molecules captured by biotinylated probe aFST – biochemical, small-molecule microarray, fluorescence 635/667, stem cell growth factor project, primary screen (AID 1086); conditions: higher = more signal;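 further: score merges 667 nm fluorescence with signal-to-noise of each printed compound spot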
[10] = binders of probe aHhip on microarray, primary screen, stem cell growth factor project, biochemical, small-molecule microarray, fluorescence 635/667 (AID 1087); conditions: higher = more signal;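 further: score merges spot fluorescence at 667nm with spot signal to noise ratio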
[11] = system: PRMT1 (protein arginine N-methyltransferase 1); assay: small molecules binding arginine methyltransferase PRMT1 – biochemical, small-molecule microarray, 635 nm fluorescence, primary screen (AID 1088); conditions: higher = more signal;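 further: binding of Prmt1 protein to compounds spotted on small-molecule microarray slides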
[12] = growth effects on S. cerevisiae YJM789 – YJM789 clinical isolate, OD600, 24 h, basal, primary screen (AID 1089); conditions: higher = more signal, called active from +8 up or from −8 down;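 further: growth of clinical yeast isolate S. cerevisiae YJM 789 seeded 1000 cells per well; test concentration not given here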
[13] = S. pombe growth modifiers, basal conditions – strain 972, OD600, 24 h, no modulator, primary screen (AID 1090);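 further: basal condition with compound alone and no growth modifier present; test concentration not given here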; conditions: S. pombe 972 growth, higher = more signal, called active from +8 up or from −8 down
[14] = budding yeast growth modifiers under rapamycin – strain BY4716, OD600, 96 h, primary screen (AID 1091); further: test concentration not given here; conditions: S. cerevisiae BY4716 + rapamycin, higher = more signal, called active from +8 up or from −8 down
[15] = biological target: Torsin-1A-interacting protein 2 (Homo sapiens) (UniProt Q8NFQ8); assay: small molecules binding lysate-expressed LULL1 – cell lysate, human LULL1 lysate, 635/667 nm fluorescence, primary screen (AID 1092); conditions: small-molecule microarray, hLULL1 lysate binding, 635 nm fluorescence; higher = more signal;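 further: probe is lysate of COS7 cells overexpressing human LULL1; score merges per-feature 667 nm fluorescence with signal-to-noise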
Sequence of Torsin-1A-interacting protein 2 (Homo sapiens) (Q8NFQ8 whole entry, looked up): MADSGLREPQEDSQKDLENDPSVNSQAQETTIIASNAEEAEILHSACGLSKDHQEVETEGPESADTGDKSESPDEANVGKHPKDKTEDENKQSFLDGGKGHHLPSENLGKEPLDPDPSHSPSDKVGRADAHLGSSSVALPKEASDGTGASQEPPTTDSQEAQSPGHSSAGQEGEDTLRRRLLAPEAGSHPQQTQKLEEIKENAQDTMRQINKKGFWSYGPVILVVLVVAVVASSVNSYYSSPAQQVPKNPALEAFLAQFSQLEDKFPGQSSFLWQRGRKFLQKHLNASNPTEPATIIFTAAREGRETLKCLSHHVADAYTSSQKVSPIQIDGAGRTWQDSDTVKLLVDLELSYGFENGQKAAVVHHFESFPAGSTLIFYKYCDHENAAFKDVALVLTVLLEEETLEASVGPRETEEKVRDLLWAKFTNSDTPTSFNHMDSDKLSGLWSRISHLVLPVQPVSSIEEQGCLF

[16] = optical density change of DRC41 E. coli – strain DRC41, OD650, 24 h, E. coli filamentation project, primary screen (AID 1093);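 further: MC1000 strain lacking acrAB efflux and sulA so SOS filamentation is blocked; test concentration not given here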; conditions: E. coli DRC41 growth, higher = more signal, called active from +8 up or from −8 down
[17] = probe aLefty2 binding to arrayed compounds – biochemical, biotinylated probe, 635/667 nm fluorescence, primary screen (AID 1094); conditions: small-molecule microarray, higher = more signal;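 further: score merges spot fluorescence near 667 nm with spot signal-to-noise ratio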
[18] = system: Noggin (protein binding on small-molecule microarray); assay: small molecules binding Noggin protein – biochemical, 635/667 nm fluorescence, primary screen (AID 1095); conditions: 635 nm fluorescence, higher = more signal;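 further: score merges 667 nm feature fluorescence with signal to noise over triplicate slides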
[19] = biological target: Neurogenic locus notch homolog protein 3 (Homo sapiens) (UniProt Q9UM47); assay: small molecules binding NOTCH3 protein – biochemical, 635/667 nm fluorescence, primary screen (AID 1096); conditions: small-molecule microarray, 635 nm fluorescence, higher = more signal
Sequence of Neurogenic locus notch homolog protein 3 (Homo sapiens) (Q9UM47 whole entry, looked up): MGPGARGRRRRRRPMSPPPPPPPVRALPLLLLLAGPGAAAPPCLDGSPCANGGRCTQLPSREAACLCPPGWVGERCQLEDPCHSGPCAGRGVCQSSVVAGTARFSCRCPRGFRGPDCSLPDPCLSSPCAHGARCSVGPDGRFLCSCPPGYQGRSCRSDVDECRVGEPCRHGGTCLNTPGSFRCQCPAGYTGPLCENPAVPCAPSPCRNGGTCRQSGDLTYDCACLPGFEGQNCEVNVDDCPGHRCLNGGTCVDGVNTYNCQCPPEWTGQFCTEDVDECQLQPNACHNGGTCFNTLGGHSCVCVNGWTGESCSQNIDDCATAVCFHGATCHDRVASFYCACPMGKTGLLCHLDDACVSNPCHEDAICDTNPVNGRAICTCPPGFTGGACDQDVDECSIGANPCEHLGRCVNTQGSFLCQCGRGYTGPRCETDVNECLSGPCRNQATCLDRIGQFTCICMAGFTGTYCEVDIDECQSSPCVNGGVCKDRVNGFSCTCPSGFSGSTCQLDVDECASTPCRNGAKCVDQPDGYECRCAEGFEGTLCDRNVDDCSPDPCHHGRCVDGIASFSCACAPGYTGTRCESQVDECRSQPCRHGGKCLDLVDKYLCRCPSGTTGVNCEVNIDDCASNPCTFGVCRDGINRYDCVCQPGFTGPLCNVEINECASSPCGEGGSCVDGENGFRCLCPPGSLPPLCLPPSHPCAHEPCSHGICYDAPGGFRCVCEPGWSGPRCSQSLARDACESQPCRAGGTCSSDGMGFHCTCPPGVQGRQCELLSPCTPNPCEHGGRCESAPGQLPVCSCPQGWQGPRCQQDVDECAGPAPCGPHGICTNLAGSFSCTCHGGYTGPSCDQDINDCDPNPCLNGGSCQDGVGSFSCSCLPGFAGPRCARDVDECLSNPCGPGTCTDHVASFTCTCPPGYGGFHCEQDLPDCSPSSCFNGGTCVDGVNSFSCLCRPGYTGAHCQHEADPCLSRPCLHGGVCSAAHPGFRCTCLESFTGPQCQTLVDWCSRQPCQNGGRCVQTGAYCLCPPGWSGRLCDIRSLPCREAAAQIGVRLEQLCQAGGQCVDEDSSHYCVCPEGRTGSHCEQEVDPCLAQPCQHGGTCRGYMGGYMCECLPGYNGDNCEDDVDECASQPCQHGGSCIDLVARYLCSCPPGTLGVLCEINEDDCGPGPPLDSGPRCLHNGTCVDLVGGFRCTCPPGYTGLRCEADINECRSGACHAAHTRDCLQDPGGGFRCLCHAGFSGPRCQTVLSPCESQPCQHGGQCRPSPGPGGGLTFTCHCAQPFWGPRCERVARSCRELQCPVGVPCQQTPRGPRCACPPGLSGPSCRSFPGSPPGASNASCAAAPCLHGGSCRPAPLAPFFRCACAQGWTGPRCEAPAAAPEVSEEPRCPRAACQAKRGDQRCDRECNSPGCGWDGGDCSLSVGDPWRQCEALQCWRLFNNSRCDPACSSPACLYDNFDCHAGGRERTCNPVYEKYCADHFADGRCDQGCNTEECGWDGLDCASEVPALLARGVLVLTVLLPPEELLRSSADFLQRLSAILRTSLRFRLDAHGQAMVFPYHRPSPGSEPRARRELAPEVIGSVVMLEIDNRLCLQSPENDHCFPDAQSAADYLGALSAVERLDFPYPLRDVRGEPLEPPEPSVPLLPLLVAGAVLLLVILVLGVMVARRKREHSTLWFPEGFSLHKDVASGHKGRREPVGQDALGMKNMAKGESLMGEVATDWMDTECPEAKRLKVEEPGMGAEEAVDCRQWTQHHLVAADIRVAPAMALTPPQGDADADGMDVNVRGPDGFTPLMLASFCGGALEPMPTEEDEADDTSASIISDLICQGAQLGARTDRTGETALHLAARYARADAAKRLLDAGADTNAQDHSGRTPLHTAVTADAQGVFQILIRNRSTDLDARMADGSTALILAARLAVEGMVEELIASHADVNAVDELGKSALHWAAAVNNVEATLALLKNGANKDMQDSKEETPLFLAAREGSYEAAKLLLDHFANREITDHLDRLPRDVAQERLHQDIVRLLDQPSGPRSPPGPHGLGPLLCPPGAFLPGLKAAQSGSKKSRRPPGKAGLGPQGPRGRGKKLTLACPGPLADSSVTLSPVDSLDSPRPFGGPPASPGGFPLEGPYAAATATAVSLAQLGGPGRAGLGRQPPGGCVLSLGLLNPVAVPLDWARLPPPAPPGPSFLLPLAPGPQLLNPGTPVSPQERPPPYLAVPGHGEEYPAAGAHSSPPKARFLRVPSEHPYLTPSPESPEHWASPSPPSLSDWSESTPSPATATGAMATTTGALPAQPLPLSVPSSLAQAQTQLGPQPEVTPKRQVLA

[20] = probe aEGFR binding to arrayed compounds – biochemical, biotinylated probe, 635/667 nm fluorescence, primary screen (AID 1097); conditions: small-molecule microarray, higher = more signal;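 further: probe is a biotinylated anti-EGFR antibody binding compounds printed on slides; score combines fluorescence near 667 nm and signal to noise of each spot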

Structure (SMILES) | composite z-score [1] | composite z-score [2] | composite z-score [3] | composite z-score [4] | composite z-score [5] | composite z-score [6] | composite z-score [7] | z-score [8] | composite z-score [9] | composite z-score [10] | composite z-score [11] | z-score [12] | z-score [13] | z-score [14] | composite z-score [15] | z-score [16] | composite z-score [17] | composite z-score [18] | composite z-score [19] | composite z-score [20]
CC(=O)N1Cc2ccccc2C[C@@]2(N=C(c3ccc(OCCCO)cc3)O[C@H]2c2ccccc2)C1=O | 0.136 | 0.0287 | 0.0933 | 0.145 | 1.09 | 1.54 | 1.31 | -3.53 (inactive) | 1.55 | -0.393 | 1.53 | -3.56 (inactive) | -3.68 (inactive) | 17.1 (active) | 3.32 | 1.5 (inactive) | 0.215 | 1.47 | 1.11 | 0.107
CCCC[C@@H]1C[C@H]1[C@@H](NC(=O)c1ccccc1)c1ccc(-c2ccccc2)cc1 | -0.138 | 0.535 | 0.0805 | -0.0214 | 0.294 | 0.23 | 0.341 | -1.76 (inactive) | 0.442 | -0.21 | 0.409 | -2.02 (inactive) | 0.256 (inactive) | 2.7 (inactive) | 2.3 | -0.947 (inactive) | -0.12 | 0.364 | 0.496 | -0.117
COCCOC(=O)N1C(=O)[C@@]2(c3ccccc31)[C@H](C(=O)N1CCCCCCC1)[C@H]1C(=O)O[C@H](c3ccccc3)[C@H](c3ccccc3)N1[C@@H]2c1ccccc1OCCO | 3.82 | 1.77 | 0.679 | 0.684 | 1.3 | 1.84 | 1.38 | -0.91 (inactive) | 3.36 | 3.52 | 1.53 | 0.749 (inactive) | 0.238 (inactive) | 5.75 (inactive) | 3.61 | -0.737 (inactive) | 1.67 | 0.785 | 1.06 | 1.03
O=C1O[C@@H](c2ccccc2)[C@@H](c2ccccc2)N2[C@@H](c3ccccc3OCCO)[C@]3(C(=O)Nc4ccc(C#CC5(O)CCCCCC5)cc43)[C@@H](C(=O)NC[C@H](O)c3ccccc3)[C@H]12 | 1.99 | 0.142 | 0.0924 | 1.03 | 0.81 | 1.75 | 1.24 | -1.2 (inactive) | 1.74 | 0.0145 | 1.55 | 1.77 (inactive) | 1.16 (inactive) | 4.86 (inactive) | 3.08 | -0.371 (inactive) | 0.161 | 1.69 | 1.05 | 0.146
CCOC(=O)C1=C[C@@H](C(C)(C)C)N(S(=O)(=O)c2ccc(C)cc2)[C@H]1c1ccc(Cl)c(Cl)c1 | -0.301 | 0.134 | 0.12 | 0.614 | 1.56 | 1.53 | 0.911 | -0.446 (inactive) | 0.514 | -0.236 | 1.46 | 0.771 (inactive) | 1.71 (inactive) | 2.44 (inactive) | 2.68 | -0.875 (inactive) | 0.201 | 0.346 | 1.09 | 0.239
CN1C(=O)C2C(C1=O)C1C=C(c3ccc(CO)cc3)C2C(C2CC2)N1Cc1cc2c(cc1Br)OCO2 (stereo not given) | -0.0526 | 1.44 | -0.0171 | 0.561 | 1.61 | 1.46 | 1.24 | -4.12 (inactive) | 0.917 | -0.127 | 1.53 | -3.93 (inactive) | -6.09 (inactive) | 0.385 (inactive) | 3.49 | -0.911 (inactive) | 0.313 | 0.268 | 1.09 | 0.035
C[N+](C)(C)CCCC[C@@H]1NC(=O)[C@@H]2C[C@H](C(=O)NCCCCCCNC(=O)CS)[C@H](c3cccc(OCCO)c3)N2C1=O | -0.145 | 0.976 | -0.132 | -0.459 | -0.395 | 0.612 | 1.36 | -0.944 (inactive) | -0.713 | -0.0193 | 1.12 | -1.33 (inactive) | -0.333 (inactive) | -0.485 (inactive) | 1.09 | -0.102 (inactive) | -0.21 | 1.84 | -0.0644 | -0.233
CC(C)(C)OC(=O)CC[C@@]1(C(=O)N2CCOCC2)N=C(c2ccc(OCCCO)cc2)O[C@@H]1c1ccccc1N=[N+]=[N-] | 0.0033 | 1.13 | 0.213 | 0.883 | 1.43 | 1.75 | 1.29 | 0.97 (inactive) | 1.57 | 0.142 | 1.53 | 0.501 (inactive) | -0.165 (inactive) | 0.404 (inactive) | 3.67 | 1.29 (inactive) | 0.0769 | 0.952 | 1.06 | 0.127
CC(=O)NCCCC[C@@H]1NC(=O)[C@@H]2C[C@H](C(=O)NCc3ccc(F)cc3)[C@H](c3ccc(O)cc3)N2C1=O | 0.114 | 0.798 | 0.0377 | 0.639 | -0.326 | 0.772 | 1.47 | -0.0693 (inactive) | -0.21 | -0.0994 | 1.54 | -0.36 (inactive) | -1.36 (inactive) | -0.713 (inactive) | 2.41 | 1.53 (inactive) | -0.128 | 1.67 | 0.208 | -0.122
C=CC[C@@]1(C(N)=O)N=C(c2ccc(OCCCO)cc2)O[C@@H]1c1ccccc1N=[N+]=[N-] | 1.68 | 0.444 | 0.069 | 1.08 | 1.13 | 1.5 | 1.34 | 2.64 (inactive) | 1.03 | 0.0769 | 1.14 | -0.545 (inactive) | 0.0584 (inactive) | -1.15 (inactive) | 2.44 | 1.4 (inactive) | 0.429 | 0.404 | -0.299 | 0.317
